Test results from PubChem BioAssay AID1159580 (chemical genetic matrix, 2015).
Among all 5,500 compounds or so, about 2,000 (36%) were called active. Roughly 18% stayed inconclusive and do not appear here. No stated cut-off is given here; in the data, active means normalized growth mostly below about 0.91 (no sharp cut-off); inconclusive means no clear call, values can overlap the other calls; inactive means mostly above about 0.92. The list shows a part of the results.

Assay: chemical genetic growth profiling, strain panel (AID 1159580);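 further: tested at 20 µM; growth read once vehicle control cultures reached saturation at 30 °C; 1 = growth at the plate median or of vehicle wells; lower values mean less growth of the strain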
Settings: S. cerevisiae deletion strains, growth OD

Measured: normalized growth

NC(N)=NCCCC(NC(=O)C(N)Cc1ccc(O)cc1)C(=O)O (configuration not stated)
inactive: locus YAL013W, strain DEP1, hits give low values 1.03 | locus YBR229C, strain ROT2, hits give low values 0.998 | locus YCL029C, strain bik1, hits give low values 0.969 | locus YDL035C, strain GPR1, hits give low values 1.04 | locus YDL074C, strain BRE1, hits give low values 1.03 | locus YDL101C, strain DUN1, hits give low values 0.989 | locus YDL185W, strain tfp1, hits give low values 0.962 | locus YDL192W, strain arf1, hits give low values 0.994 | locus YDR101C, strain arx1, hits give low values 0.989 | locus YDR162C, strain NBP2, hits give low values 1.02 | locus YDR318W, strain mcm21, hits give low values 0.991 | locus YDR388W, hits give low values 0.989 | locus YDR502C, strain sam2, hits give low values 0.987 | locus YEL061C, strain CIN8, hits give low values 0.988 | locus YER110C, hits give low values 0.971 | locus YER155C, strain BEM2, hits give low values 0.99 | locus YER167W, strain BCK2, hits give low values 1.01 | locus YGL078C, strain dbp3, hits give low values 1 | locus YGL086W, strain mad1, hits give low values 0.981 | locus YGL248W, strain PDE1, hits give low values 0.997 | locus YGR135W, strain pre9, hits give low values 1 | locus YGR229C, strain SMI1, hits give low values 1.05 | locus YGR252W, strain gcn5, hits give low values 1.23 | locus YHR030C, strain SLT2, hits give low values 0.994 | locus YHR079C, strain IRE1 (second series), hits give low values 0.968 | locus YHR094C, strain hxt1, hits give low values 0.985 | locus YHR129C, strain ARP1, hits give low values 0.99 | locus YHR200W, strain rpn10, hits give low values 0.981 | locus YIL066C, strain RNR3, hits give low values 1.01 | locus YIL073C, strain SPO22, hits give low values 0.924 | locus YIL125W, strain kgd1, hits give low values 0.995 | locus YIR030C, strain dcg1, hits give low values 0.996 | locus YJL095W, strain BCK1, hits give low values 0.988 | locus YJL134W, strain LCB3, hits give low values 0.992 | locus YJL168C, strain set2, hits give low values 0.989 | locus YJL187C, strain SWE1 (second series), hits give low values 0.99 | locus YJR043C, strain POL32, hits give low values 1.08 | locus YKL009W, strain mrt4, hits give low values 0.938 | locus YKL068W, hits give low values 0.968 | locus YKL085W, strain MDH1 (second series), hits give low values 0.988 | locus YKL085W, strain MDH1, hits give low values 0.988 | locus YKL190W, strain CNB1, hits give low values 0.993 | locus YKR001C, strain vps1, hits give low values 0.982 | locus YLR039C, strain RIC1, hits give low values 1 | locus YLR058C, strain SHM2, hits give low values 0.991 | locus YLR102C, strain apc9, hits give low values 0.972 | locus YLR262C, strain YPT6, hits give low values 1 | locus YLR268W, strain sec22, hits give low values 0.97 | locus YLR330W, strain CHS5, hits give low values 0.988 | locus YLR342W, strain FKS1 (second series), hits give low values 1.05 | locus YLR371W, strain rom2, hits give low values 0.99 | locus YLR418C, strain cdc73, hits give low values 1.07 | locus YML016C, strain PPZ1, hits give low values 0.992 | locus YML032C, strain rad52, hits give low values 0.996 | locus YML124C, strain tub3, hits give low values 0.995 | locus YMR078C, strain ctf18, hits give low values 0.997 | locus YMR223W, strain ubp8, hits give low values 1.03 | locus YMR263W, strain SAP30, hits give low values 0.983 | locus YMR307W, strain GAS1, hits give low values 1.31 | locus YNL067W, strain RPL9B, hits give low values 0.968 | locus YNL233W, strain BNI4, hits give low values 1 | locus YNL250W, strain rad50, hits give low values 0.951 | locus YNL271C, strain bni1, hits give low values 1 | locus YNL298W, strain CLA4, hits give low values 0.995 | locus YNL307C, strain MCK1, hits give low values 0.985 | locus YNL322C, strain KRE1, hits give low values 1 | locus YNR052C, strain pop2, hits give low values 0.976 | locus YOL006C, strain TOP1, hits give low values 1.04 | locus YOL012C, strain htz1 1.32 | locus YOL147C, strain pex11, hits give low values 0.991 | locus YOR061W, strain CKA2, hits give low values 0.988 | locus YOR069W, strain VPS5, hits give low values 0.989 | locus YOR136W, strain idh2, hits give low values 0.978 | locus YOR144C, strain elg1, hits give low values 0.995 | locus YOR184W, strain ser1, hits give low values 0.984 | locus YOR316C, strain cot1, hits give low values 0.979 | locus YPR119W, strain clb2, hits give low values 0.988 | locus YPR141C, strain kar3, hits give low values 0.969 | locus YPR163C, strain tif3, hits give low values 1 | locus YPR167C, strain met16, hits give low values 0.997 | strain wtn01, hits give low values 0.964
active: locus YBR021W, strain FUR4, hits give low values 1.25 [resistant]
